For 17 compounds, outcome and AC50 results are on record in PubChem BioAssay (EPA / NIEHS).

Results filed as inconclusive are left out. Active and inactive are the calls of the source. Rule for the calls, unless noted: active = hit-call score of the fitted dose curve at least 0.9, where 1 is the maximum; inactive = score below 0.9.

The first experiment concerns SRD5A2 (gene 6716). In words: CCTE_Deisenroth_5AR_NBTE_ratio: CCTE's 5alpha-reductase NanoBRET Target Engagement Assay - Ratio, Deisenroth Lab (AID 2284322). Particulars: actives raise or lower the signal. In short, it runs like this: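 HEK293T transiently expressing SRD5A2-NanoLuc; cells exposed to chemical (8-point, 10 nM - 29.9 uM) for 5 h total, testosterone tracer added for final 2 h. NanoBRET acceptor/donor ratio (650/460 nm), bidirectional fit vs DMSO.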
As to `CCCCc1oc2ccccc2c1C(=O)c1cc(I)c(OCCN(CC)CC)c(I)c1`, the outcome was inactive.

Turning to `CCCCCCc1ccc(N)cc1`, the concentration at half-maximal activity (AC50) is 50 µM (active).

As for `CCc1ccccc1O`, the outcome was inactive.

Turning to `O=C1OC2(c3ccccc31)c1cc(I)c(O)c(I)c1Oc1c2cc(I)c(O)c1I`, the AC50 was 6 µM (active).

As for `COc1cc([N+](=O)[O-])ccc1N`, the half-maximal activity concentration (AC50) was 50 µM (active).

For `CCCCCCCCCCCCOS(=O)(=O)O`, the AC50 was 83.9 µM (active).

For `CCCCCCCCCCCC`, the result was inactive.

For the compound `NC(=NCCCCCCN=C(N)/N=C(\N)Nc1ccc(Cl)cc1)/N=C(\N)Nc1ccc(Cl)cc1`, the AC50 is 81 µM (active).

A further experiment deals with Brachyury (BRA) Protein Expression, Deisenroth Lab, TBXT (gene 6862). Kind of experiment: CCTE_Deisenroth_DEVTOX-GLR_legacy_Bra: (Legacy) CCTE's DevTox GLR-Endo Assay Evaluation of Brachyury (BRA) Protein Expression, Deisenroth Lab (AID 2284329).
Settings: not given
Here is the method: CCTE_Deisenroth_DEVTOX-GLR_legacy assay is a cell-based, multiplex-readout assay that uses RUES2-GLR, a human pluripotent cell line, with measurements taken at 48 hours after chemical dosing in a 384-well microplateCCTE_Deisenroth_DEVTOX-GLR_legacy_Bra is one of 4 assay components calculated from the CCTE_Deisenroth_DEVTOX-GLR_legacy assay that measures an increase in the percentage of cells in an […] state. It is designed to make measurements of inducible reporter a form of fluorescent protein induction as detected with optical fluorescence microscopy. Percentage Bra+ cells are determined by calculating the number of Bra+ cells divided by cell count. A cell is Bra+ if the cell Bra mean intensity is 5x BMAD above the pluripotent control median cell Bra mean. The assay endpoint was analyzed with bidirectional fitting with the 0.2% DMSO control median percent Bra in the DEVTOX-GLR assay subtracted.Data from the assay component CCTE_Deisenroth_DEVTOX-GLR_legacy_Bra was analyzed into 1 assay endpoint. This assay endpoint, CCTE_Deisenroth_DEVTOX-GLR_legacy_Bra, was analyzed in the positive analysis fitting direction relative to DMSO as the negative control and baseline activity. Using a type of inducible reporter, gain-of-signal activity can be used to understand changes in gene expression. Furthermore, this assay endpoint can be referred to as a secondary readout, because this assay has produced multiple assay endpoints where this one serves as a measure of mesoderm differentiation. To generalize the intended target to other relatable targets, this assay endpoint is annotated to the transcription factor intended target family, where the subfamily is T-box protein.
All assay protocols are aligned to the DevTox GLR-Endo assay workflow. […] Cell identification and mean biomarker fluorescence intensities are calculated with image analysis software to determine the total cell counts for viability assessment and the biomarker expression frequency for each lineage-dependent assay. […]
Take `CCCCc1oc2ccccc2c1C(=O)c1cc(I)c(OCCN(CC)CC)c(I)c1`: the AC50 is 19.8 µM (active).

`CC(=O)Nc1ccc(O)cc1`: the result was inactive.

Consider `O=C1NS(=O)(=O)c2ccccc21`, for which the compound was classed as inactive.

Test system in a further experiment: not listed separately
In words: CCTE_Deisenroth_DEVTOX-GLR_legacy_CellCount: (Legacy) Viability Assessment in CCTE's DevTox GLR-Endo Assay, Deisenroth Lab (AID 2284331). The note with it: actives raise or lower the signal. Here is the method:
CCTE_Deisenroth_DEVTOX-GLR_legacy assay is a cell-based, multiplex-readout assay that uses RUES2-GLR, a human pluripotent cell line, with measurements taken at 48 hours after chemical dosing in a 384-well microplateCCTE_Deisenroth_DEVTOX-GLR_legacy_CellCount is one of 4 assay components calculated from the CCTE_Deisenroth_DEVTOX-GLR_legacy assay that measures an increase in cell count. It is designed to make measurements of nuclei count, a form of cell viability, as detected with optical fluorescence microscopy by Perkin Elmer Harmony nuclei detection algorithm. The assay endpoints were analyzed with bidirectional fitting relative to 0.2% DMSO control in the DEVTOX-GLR assay.Data from the assay component CCTE_Deisenroth_DEVTOX-GLR_legacy_CellCount was analyzed into 1 assay endpoint. This assay endpoint, CCTE_Deisenroth_DEVTOX-GLR_legacy_CellCount, was analyzed with bidirectional fitting relative to DMSO as the negative control and baseline activity. Using nuclei counting, gain or loss-of-signal activity can be used to understand changes in cell viability. Furthermore, this assay endpoint can be referred to as a primary readout, because this assay has produced multiple assay endpoints where this one serves as a measure of cytotoxicity. To generalize the intended target to other relatable targets, this assay endpoint is annotated to the cell cycle intended target family, where the subfamily is cytotoxicity.
All assay protocols are aligned to the DevTox GLR-Endo assay workflow. Cells are seeded into 384-well microplates for 24 hours prior to initiating differentiation in defined media for a total duration of 48 hours. A total of two chemical exposures are administered in 24-hour intervals during the 48-hour differentiation period. At the assay termination point, cells are fixed and stained with a fluorescent dye demarcating the nucleus. High-content imaging is used to acquire brightfield and fluorescent channel images across 5 fields per well. Cell identification and mean biomarker fluorescence intensities are calculated with image analysis software to determine the total cell counts for viability assessment and the biomarker expression frequency for each lineage-dependent assay. A typical experimental design tests a 10-point concentration series (1 nM - 200 uM) for 28 compounds in single technical replicate. Assay plate controls include non-differentiated pluripotent cells (baseline control), lineage-specific differentiated cells (differentiation control), and DMSO solvent exposed differentiated cells (solvent control). Experiments typically comprise a minimum of four experimental replicates (n=4).
Turning to `CCCCc1oc2ccccc2c1C(=O)c1cc(I)c(OCCN(CC)CC)c(I)c1`, the half-maximal activity concentration (AC50) was 18.2 µM (active).

Regarding `CN(C)CCOC(c1ccccc1)c1ccccc1`, the AC50 is 63.9 µM (active).

For the compound `CC(=O)Nc1ccc(O)cc1`, the compound was called inactive.

On to `O=C1NS(=O)(=O)c2ccccc21`, for which the compound was called inactive.

As to `CN(Cc1cnc2nc(N)nc(N)c2n1)c1ccc(C(=O)N[C@@H](CCC(=O)O)C(=O)O)cc1`, the AC50 is 0.359 µM (active).

Test system in the next experiment: not listed separately
In words: IUF_NPC1_cytotoxicity_72hr: Cytotoxicity Assessment at 72 hours in the Leibniz Research Institute for Environmental Medicine (IUF) Neural Progenitor Cell Proliferation Assay (NPC1) (AID 2284332; active = hit-call score of the fitted dose curve at least 0.9, where 1 is the maximum;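 note: rising LDH signal means more cytotoxicity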).
Settings: not given
Here is the method:
IUF_NPC1 is a cell-based, multiplexed assay that uses hNPC, a human primary neural progenitor cells, with measurements taken at 72 hours after chemical dosing in a 96-well plate. Human neural progenitor cells (hNPC) are generated from human fetal brain cortex at gestational week (GW) 16-19. Grown in suspension culture and under proliferative conditions (proliferation media and growth factors), these cells represent neural progenitor cell proliferation. In the NPC1 assay, hNPC's are exposed to the test compound for 72h. Cell proliferation is assessed as an increase in sphere area using automated phase contrast imaging and as incorporation of Bromodeoxyuridine (BrdU) during DNA synthesis using a luminescence-based cell proliferation ELISA. In parallel, the cell viability is assessed using an alamar blue viability assay and the cytotoxicity using a lactate dehydrogenase dependent membrane integrity assay.IUF_NPC1_cytotoxicity_72hr is one of 4 assay components measured from the IUF_NPC1 assay. It is designed to measure cytotoxicity at 72 hrs due to loss of membrane integrity. LDH measurements are performed from medium supernatants of each well and are based on the reduction of resazurin to resorufin measured as fluorescence signal (relative fluorescence unit) in a multiplate reader. Data from the IUF_NPC1_cytotoxicity_72hr component was analyzed at the endpoint IUF_NPC1_cytotoxicity_72hr in the positive analysis fitting direction relative to the dynamic range and baseline of activity. Using a type of viability reporter, gain-of-signal activity can be used to understand cytotoxicity effects.
After the cell expansion period, the cells are cultured for up to four weeks in which they are passaged every week. Between one to three days after passaging, depending on the size chosen for passaging, spheres at a size of 0.3 mm are used in the assay. For the assessment of neural progenitor cell proliferation, the spheres are plated in poly-Hema coated 96-well U-bottom plates filled with proliferation medium containing growth factors (EGF and FGF). One 0.25 - 0.35 mm big sphere is plated in the middle of each well. Within 3 days NPCs proliferate and grow in size. Cultivation during the test method is performed at 37C and 5% CO2 at a pH of 7.2-7.6. As a positive control, spheres are cultivated in the absence of growth factors (EGF and FGF), which dramatically reduces proliferation. Exposure starts on the plating day (day 0) and is continued over three days, without chemical renewal, until the experiment is terminated. The assay is terminated by the assessment of cell viability, cytotoxicity, and proliferation by BrdU. All endpoints are generated from the same experimental run and from each well/sphere in the 96-well plate.
For the compound `CC(C)c1c(C(=O)Nc2ccccc2)c(-c2ccccc2)c(-c2ccc(F)cc2)n1CC[C@@H](O)C[C@@H](O)CC(=O)O`, the outcome was inactive.

`O=C(CCCN1CCC(O)(c2ccc(Cl)cc2)CC1)c1ccc(F)cc1`: the call was inactive.

With `CC(=O)Nc1ccc(O)cc1`, the compound was classed as inactive.

For `O=C1NS(=O)(=O)c2ccccc21`, the compound was classed as inactive.

Test system in another experiment: not listed separately
Kind of experiment: CCTE_Mundy_HCI_iCellGluta_NOG_NeuronCount: CCTE's Neurite Outgrowth Assay in iCellGluta cells for Neuron Count, Mundy Lab (AID 2284340; active = hit-call score of the fitted dose curve at least 0.9, where 1 is the maximum;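 note: cells fixed about 48 h after compound addition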).
Settings: not given
In short, it runs like this: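 Neuron count read by automated high-content imaging of Hoechst 33342 and betaIII-tubulin/Alexa Fluor-488 labelling in human iPSC glutamatergic neurons. Activity fitted relative to DMSO.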
Turning to `CC(C)c1c(C(=O)Nc2ccccc2)c(-c2ccccc2)c(-c2ccc(F)cc2)n1CC[C@@H](O)C[C@@H](O)CC(=O)O`, the AC50 is 10.1 µM (active).

As to `O=P(O)(O)CCC(F)(F)C(F)(F)C(F)(F)C(F)(F)C(F)(F)C(F)(F)F`, the call was inactive.

`C=CC(=O)OCCC(F)(F)C(F)(F)C(F)(F)C(F)(F)C(F)(F)C(F)(F)C(F)(F)C(F)(F)F`: the compound was called inactive.

On to `OCC(F)(F)C(F)(F)C(F)(F)C(F)(F)C(F)(F)C(F)(F)C(F)(F)C(F)(F)C(F)(F)C(F)(F)C(F)(F)F`, for which the AC50 is 1.55 µM (active).

A further experiment deals with SRY-box transcription factor 17 (SOX17) Protein Expression, Deisenroth Lab, SOX17 (gene 64321). In words: CCTE_Deisenroth_DEVTOX-GLR_legacy_Sox17: (Legacy) CCTE's DevTox GLR-Endo Assay Evaluation of SRY-box transcription factor 17 (SOX17) Protein Expression, Deisenroth Lab (AID 2284341). Particulars: actives raise or lower the signal. In short, it runs like this: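 RUES2-GLR human pluripotent cells differentiated toward endoderm for 48 h, dosed twice at 24 h intervals (1 nM–200 uM, 10 points). Imaging gives % SOX17+ cells (intensity >5x BMAD above pluripotent control median); bidirectional fit versus 0.2% DMSO.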
For `CCCCc1oc2ccccc2c1C(=O)c1cc(I)c(OCCN(CC)CC)c(I)c1`, the AC50 is 20.8 µM (active).

`CN(C)CCOC(c1ccccc1)c1ccccc1`: the AC50 was 58.1 µM (active).

Take `CC(=O)Nc1ccc(O)cc1`: the compound was classed as inactive.

Regarding `O=C1NS(=O)(=O)c2ccccc21`, the compound was classed as inactive.

With `CN(Cc1cnc2nc(N)nc(N)c2n1)c1ccc(C(=O)N[C@@H](CCC(=O)O)C(=O)O)cc1`, the compound was classed as inactive.
